# Assay results published in PubChem BioAssay (NCATS).
# Values joined by “and” are separate entries in the source; they are usually repeats but may differ in a detail not shown here. Equal entries are not always repeated. Inconclusive results are not listed. Where a call stands in place of a potency, no number is given. Active and inactive are the calls of the source. Unless noted, calls follow the shape of the dose curve; as a rule, active = well fitted curve in the direction sought with a large enough effect; inconclusive = small, poorly fitted or top-dose-only effect, or another doubt; inactive = no such curve, though single readings can be large; an effect the other way counts as inactive or inconclusive.
# Experiments:
# [1] = Cell Viability - LYMP2-014 (AID 983); also: nearly all actives have a fitted effect of over 50% in size
# Procedure, shortened: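 LYMP2-014 human lymphoblastoid cells, 2500/well, treated 24 h at 37 C in complete medium; viability by CellTiter-Glo ATP luminescence after 30 min at room temperature. AC50 from Hill fits of qHTS concentration-response; tetraoctylammonium bromide positive control.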
# [2] = Cell Viability - LYMP2-016 (AID 984); also: nearly all actives have a fitted effect of over 55% in size
# Procedure, shortened: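 Concentration-dependent ATP depletion measured in LYMP2-016 lymphoblastoid cells, 24 h, 37 C; luciferase-based luminescent detection; Hill-equation AC50.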
# [3] = Cell Viability - LYMP2-018 (AID 985);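 also: compound exposure lasted 24 hr at 37 °C; nearly all actives have a fitted effect of over 50% in size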
# Procedure, shortened: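 Human lymphoblastoid LYMP2-018 cells, 2500/well, settled 5 hr at 37 C then exposed to compound 24 hr at 37 C; intracellular ATP measured by CellTiter-Glo luminescence. AC50 from Hill-equation concentration-response fits.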
# [4] = Cell Viability - LYMP2-020 (AID 986); also: nearly all actives have a fitted effect of over 55% in size
# Procedure, shortened: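 Human lymphoblastoid LYMP2-020 cells (2500/well) preincubated 5 h at 37 C, then treated 24 h at 37 C. Viability measured as intracellular ATP by CellTiter-Glo luminescence after 30 min at room temperature; AC50 from Hill fits.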
# [5] = Cell Viability - LYMP2-022 (AID 987); also: nearly all actives have a fitted effect of over 55% in size
# Procedure, shortened: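 LYMP2-022 lymphoblastoid cells (2500/well, complete medium) were treated with compounds for 24 hours at 37 C; intracellular ATP was then read by CellTiter-Glo luminescence after 30 min at room temperature. AC50 values were derived from Hill-equation fits.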
# [6] = Cell Viability - LYMP2-024 (AID 988); also: nearly all actives have a fitted effect of over 60% in size
# Procedure, shortened: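 Human lymphoblastoid LYMP2-024 cells (2500/well) rested 5 hr, then treated with compound for 24 hr at 37 C in complete medium. Viability was measured as intracellular ATP by CellTiter-Glo luminescence. AC50 values came from Hill-equation fits.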
# [7] = Cell Viability - LYMP2-026 (AID 989); also: nearly all actives have a fitted effect of over 50% in size
# Procedure, shortened: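 Human lymphoblastoid LYMP2-026 cells, 2500/well, exposed to compound 24 h at 37 C in complete medium. Viability as intracellular ATP by CellTiter-Glo luminescence; AC50 from Hill fits of qHTS concentration-response.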
# [8] = Cell Viability - LYMP1-002 - Assay at 24 hr (AID 993)
# Procedure, shortened: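 Human lymphoblastoid LYMP1-002 cells (2500/well) treated 24 h at 37 °C; viability as intracellular ATP by CellTiter-Glo luminescence. Tetraoctylammonium bromide as positive control; AC50 from Hill-equation fits of qHTS concentration-response.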
# [9] = Cell Viability - LYMP1-002 - Assay at 40 hr (AID 994); also: nearly all actives have a fitted effect of over 60% in size
# Procedure, shortened: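 LYMP1-002 human lymphoblastoid cells (2500/well, complete medium) were treated with compounds for 40 hr at 37 C. Intracellular ATP was measured by CellTiter-Glo luminescence, and AC50 values came from Hill-equation fits of concentration-response data; tetraoctylammonium bromide was the positive control.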
# [10] = biological target: Bile acid receptor (Homo sapiens) (UniProt Q96RI1); experiment: qHTS assay for small molecule antagonists of farnesoid X receptor signaling (AID 588526; calls by dose curve)
# Sequence of Bile acid receptor (Homo sapiens) (Q96RI1 whole entry, looked up): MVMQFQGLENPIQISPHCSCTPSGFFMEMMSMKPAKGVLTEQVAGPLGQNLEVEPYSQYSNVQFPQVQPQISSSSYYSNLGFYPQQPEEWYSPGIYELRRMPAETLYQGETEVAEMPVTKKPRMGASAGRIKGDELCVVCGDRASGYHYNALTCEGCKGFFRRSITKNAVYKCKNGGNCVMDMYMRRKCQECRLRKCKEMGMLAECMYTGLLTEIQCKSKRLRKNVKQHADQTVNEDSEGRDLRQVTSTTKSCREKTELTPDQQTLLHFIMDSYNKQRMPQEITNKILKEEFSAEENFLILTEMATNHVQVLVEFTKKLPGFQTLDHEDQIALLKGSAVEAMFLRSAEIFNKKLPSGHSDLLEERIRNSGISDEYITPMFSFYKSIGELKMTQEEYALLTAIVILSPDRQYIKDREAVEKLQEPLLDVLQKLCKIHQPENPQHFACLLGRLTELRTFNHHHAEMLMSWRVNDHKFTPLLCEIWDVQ
# Procedure, shortened: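 Concentration-response titrations were fitted to the Hill equation for half-maximal inhibition and maximal response, with data normalised to 50 uM chenodeoxycholic acid and DMSO control wells. Cells: FXR-UAS-bla HEK293T, dialyzed FBS.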
# [11] = biological target: Peroxisome proliferator-activated receptor gamma (Homo sapiens) (UniProt P37231); experiment: qHTS assay for small molecule antagonists of peroxisome proliferator-activated receptor gamma signaling (AID 588537; active = well fitted inhibition curve with a large enough effect in the signal ratio, with a control signal flat, not every such curve was filed as active; the % refers to the signal ratio;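 also: reporter cells co-stimulated with 50 nM rosiglitazone agonist during compound treatment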)
# Sequence of Peroxisome proliferator-activated receptor gamma (Homo sapiens) (P37231 whole entry, looked up): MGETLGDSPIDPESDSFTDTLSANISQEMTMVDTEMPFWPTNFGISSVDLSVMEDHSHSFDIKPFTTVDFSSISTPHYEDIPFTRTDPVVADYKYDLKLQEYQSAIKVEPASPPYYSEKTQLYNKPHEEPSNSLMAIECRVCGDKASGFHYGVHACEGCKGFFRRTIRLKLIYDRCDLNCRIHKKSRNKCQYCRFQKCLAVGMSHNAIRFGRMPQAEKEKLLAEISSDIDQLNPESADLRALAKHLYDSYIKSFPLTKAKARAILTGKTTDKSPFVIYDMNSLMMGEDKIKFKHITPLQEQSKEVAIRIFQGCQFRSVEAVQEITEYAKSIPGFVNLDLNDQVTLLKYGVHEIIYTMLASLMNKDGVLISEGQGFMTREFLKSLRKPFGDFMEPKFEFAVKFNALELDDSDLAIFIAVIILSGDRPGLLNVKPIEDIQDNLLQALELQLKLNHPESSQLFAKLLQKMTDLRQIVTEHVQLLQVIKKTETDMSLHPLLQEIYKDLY
# Procedure, shortened: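 We seeded GeneBLAzer HEK293 reporter cells at 3000 per well, allowed 6-6.5 h attachment at 37 C, then co-treated with test compound titrations and 50 nM rosiglitazone overnight (16 h). Inhibition was quantified from 460/530 nm emission ratios.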
# [12] = qHTS assay for small molecule agonists of the antioxidant response element (ARE) signaling pathway (AID 651741; active = well fitted activation curve with a large enough effect in the signal ratio; the % refers to the signal ratio)
# Procedure, shortened: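 Compounds in DMSO are pinned onto HepG2 ARE-bla cells (2,000/well) that were preincubated 5 h; plates stay 16 h at 37 C, then beta-lactamase activity is detected with LiveBLAzer B/G substrate by fluorescence.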
# [13] = Cell Viability - LYMP2-003 (AID 965);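 also: cells exposed to compounds for 24 h before reading; nearly all actives have a fitted effect of over 50% in size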
# Procedure, shortened: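 qHTS, human lymphoblastoid line, 2500 cells/well, complete medium. 24 h drug, 37 C. ATP-based luminescent readout; Hill-fit AC50.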
# [14] = biological target: Estrogen receptor (Homo sapiens) (UniProt P03372); experiment: qHTS assay for small molecule antagonists of estrogen receptor alpha signaling (AID 588513; active = well fitted curve in the direction sought with a large enough effect in the signal ratio, with a control signal flat, not every such curve was filed as active; the % refers to the signal ratio)
# Sequence of Estrogen receptor (Homo sapiens) (P03372 whole entry, looked up): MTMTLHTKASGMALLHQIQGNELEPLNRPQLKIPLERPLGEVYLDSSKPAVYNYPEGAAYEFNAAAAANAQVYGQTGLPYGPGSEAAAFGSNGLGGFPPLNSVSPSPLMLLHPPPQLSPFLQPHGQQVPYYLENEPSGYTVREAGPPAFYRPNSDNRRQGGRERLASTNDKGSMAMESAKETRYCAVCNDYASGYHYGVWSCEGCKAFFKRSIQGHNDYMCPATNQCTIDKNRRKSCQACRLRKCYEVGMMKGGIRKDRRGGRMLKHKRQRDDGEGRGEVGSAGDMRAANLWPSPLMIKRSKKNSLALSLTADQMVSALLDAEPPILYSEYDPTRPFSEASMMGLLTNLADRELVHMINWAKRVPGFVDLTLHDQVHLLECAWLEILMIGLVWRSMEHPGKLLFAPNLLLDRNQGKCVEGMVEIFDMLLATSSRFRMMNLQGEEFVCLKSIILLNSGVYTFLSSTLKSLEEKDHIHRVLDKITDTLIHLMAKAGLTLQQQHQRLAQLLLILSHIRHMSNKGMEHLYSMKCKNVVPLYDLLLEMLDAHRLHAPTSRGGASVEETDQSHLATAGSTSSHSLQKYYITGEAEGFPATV
# Procedure, shortened: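 Antagonist-mode qHTS in ER-alpha-UAS-bla HEK 293 cells: compound titration, 0.5nM estradiol for 18 h, CCF4 fluorescence, Hill-derived IC50.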
# [15] = qHTS assay for small molecule antagonists of peroxisome proliferator-activated receptor delta signaling (AID 588535; active = well fitted inhibition curve with a large enough effect in the signal ratio, with a control signal flat, not every such curve was filed as active; the % refers to the signal ratio;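 as to max response: cells co-treated with a PPAR-delta agonist as stimulator during compound exposure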); conditions: HEK293T PPARd-UAS-bla, beta-lactamase FRET ratio, 18 h; 460 nm channel
# Procedure, shortened: (§1)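 Reporter: UAS-bla under PPAR-delta response element, HEK293T host. Medium: 2% charcoal/dextran FBS. Dosing: titration, 18 hrs, 37 C. Detection: CCF4, 2 hrs RT, 405 ex/460 and 530 em.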
# [16] = biological target: Peroxisome proliferator-activated receptor delta (Homo sapiens) (UniProt Q03181); experiment: as above
# Sequence of Peroxisome proliferator-activated receptor delta (Homo sapiens) (Q03181 whole entry, looked up): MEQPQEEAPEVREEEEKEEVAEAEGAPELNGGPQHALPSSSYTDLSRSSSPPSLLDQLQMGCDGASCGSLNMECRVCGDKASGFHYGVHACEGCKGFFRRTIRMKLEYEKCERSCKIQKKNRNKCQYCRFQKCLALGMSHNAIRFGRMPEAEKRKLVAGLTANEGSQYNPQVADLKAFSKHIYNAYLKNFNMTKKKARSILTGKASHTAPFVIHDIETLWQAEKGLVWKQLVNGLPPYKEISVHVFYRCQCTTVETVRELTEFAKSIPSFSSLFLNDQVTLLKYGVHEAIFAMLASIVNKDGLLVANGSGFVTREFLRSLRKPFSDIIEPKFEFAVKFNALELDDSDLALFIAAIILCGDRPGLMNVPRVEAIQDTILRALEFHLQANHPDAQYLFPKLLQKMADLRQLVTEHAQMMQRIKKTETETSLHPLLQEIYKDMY
# Procedure, shortened: as §1
# [17] = qHTS assay for small molecule activators of the nuclear factor-kappa B (NF-kB) signaling pathway (AID 651749; active = well fitted activation curve with a large enough effect in the signal ratio; the % refers to the signal ratio); conditions: NF-kB-bla ME-180 cells, beta-lactamase FRET ratio, 16 h; stronger effect = higher value
# Procedure, shortened: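 Screening used 2,000 ME-180 reporter cells per well exposed to pinned compound (23 nL) or DMSO; after 16 hr at 37C, beta-lactamase expression under NF-kB control was assessed through FRET.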
# [18] = qHTS assay for small molecule activators of the human pregnane X receptor (PXR) signaling pathway (AID 720659; call rule not given here)
# [19] = biological target: Cytochrome P450 2C9 (Homo sapiens) (UniProt P11712); experiment: qHTS for inhibitors of CYP2C9 against the NCATS DSHEA and TCM libraries (AID 1919973); also: potency is read from the fitted curve at half-maximal effect
# Sequence of Cytochrome P450 2C9 (Homo sapiens) (P11712 whole entry, looked up): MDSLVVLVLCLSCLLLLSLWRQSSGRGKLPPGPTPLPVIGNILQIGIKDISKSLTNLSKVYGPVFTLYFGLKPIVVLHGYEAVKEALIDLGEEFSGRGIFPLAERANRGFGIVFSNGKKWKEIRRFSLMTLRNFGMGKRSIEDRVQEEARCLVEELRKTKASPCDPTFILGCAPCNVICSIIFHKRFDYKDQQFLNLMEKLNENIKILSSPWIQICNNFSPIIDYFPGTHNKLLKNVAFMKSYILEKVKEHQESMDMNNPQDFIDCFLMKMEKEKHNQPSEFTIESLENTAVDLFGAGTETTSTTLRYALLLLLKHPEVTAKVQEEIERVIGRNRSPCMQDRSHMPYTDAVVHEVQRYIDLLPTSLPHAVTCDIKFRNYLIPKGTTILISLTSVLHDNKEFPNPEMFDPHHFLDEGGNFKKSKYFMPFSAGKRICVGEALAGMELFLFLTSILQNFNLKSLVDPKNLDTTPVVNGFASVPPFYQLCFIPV
# Procedure, shortened: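 Luminescent P450-Glo format: compounds preincubated 15 min with enzyme and luciferin substrate, reaction run 30-45 min after NADPH regeneration solution. Intraplate controls: ketoconazole for CYP3A4 and CYP2C19, sulfaphenazole for CYP2C9.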
# [20] = test system: DFO2036; experiment: qHTS profiling for inhibitors of Plasmodium falciparum proliferation (AID 504749); also: nearly all actives have a fitted effect of over 60% in size; conditions: P. falciparum in erythrocytes, SYBR Green DNA, 72 h; series mostly up to 12.8 µM
# Procedure, shortened: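 Parasite proliferation within erythrocytes, 72 h exposure. Endpoint: SYBR Green I fluorescence after overnight lysis at room temperature. Controls: 0.29 uM artemisinin, DMSO.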
smiles,measurement,setting,value
C=CC(C)(O)CCC=C(C)C (stereo unspecified),outcome,[1],inactive
same,outcome,[2],inactive
same,outcome,[3],inactive
same,outcome,[4],inactive
same,outcome,[5],inactive
same,outcome,[6],inactive
same,outcome,[7],inactive
same,outcome,[8],inactive
same,outcome,[9],inactive
same,outcome,[10],inactive
same,outcome,[11],inactive
same,Potency,[12],inactive
COS(C)(=O)=O,outcome,[13],inactive
same,outcome,[1],inactive
same,outcome,[2],inactive
same,outcome,[3],inactive
same,outcome,[4],inactive
same,outcome,[5],inactive
same,outcome,[6],inactive
same,outcome,[7],inactive
same,outcome,[8],inactive
same,outcome,[9],inactive
same,outcome,[14],inactive
same,max response,[15],-15.8%
same,outcome,[16],inactive
same,activation,[17],0.279% (inactive)
same,outcome,[18],inactive
COc1ccc2ccc(=O)oc2c1,Potency,[19],inactive
O=c1ccc2ccc(O)cc2o1,Potency,[19],7.08 µM (active)
O=C(Cc1cccs1)NC1C(=O)N2C(C(=O)[O-])=C(C[n+]3ccccc3)CSC12 (stereo unspecified),Potency,[20],inactive
C=C(C)[C@H]1CC=C(C)C(=O)C1,outcome,[13],inactive
same,outcome,[1],inactive
same,outcome,[2],inactive
same,outcome,[3],inactive
same,outcome,[4],inactive
same,outcome,[5],inactive
same,outcome,[6],inactive
same,outcome,[7],inactive
same,outcome,[8],inactive
same,outcome,[9],inactive
same,max response,[15],35.6% and 28.4%
same,outcome,[16],inactive
same,activation,[17],-0.312% (inactive) and 0.229% (inactive)
same,Potency,[19],inactive
same,outcome,[18],inactive
CN1[C@@H]2CC[C@H]1CC(OC(=O)[C@@H](O)c1ccccc1)C2 (stereo partly specified),Potency,[20],inactive
